Compound activity: PubChem BioAssay, National Center for Advancing Translational Sciences (NCATS)
Cycloheximide cs – affects cycloheximide protein synthesis inhibition readout, counter-screen. cell reporter, cycloheximide protein synthesis inhibition counterscreen. max response, %. actives 12% (n = 300,000). AID 2314; in the data active means max response mostly above about 13%, no sharp cut-off; inactive means mostly below about 14%; further: read at 38.3 µM for the half of the compounds with a filed dose; 0% is about no effect
Pf growth 48h – inhibits P. falciparum growth in the first generation, 48 h; P. falciparum luciferase growth in erythrocytes, 48 h; Potency, µM (highest dose often 28.7 µM), without a hit: at the highest dose activity change, negative = inhibition, usual class: inhibitors; actives 5.9% (n = 310,000); AID 504832; further: potency means the concentration at half of the fitted maximal effect; on the % scale 0 is the no-effect control and ±100 the full control effect
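Luciferase-expressing P. falciparum in infected erythrocytes (2% hematocrit, 0.1% parasitemia final) in RPMI 1640/0.5% Albumax were exposed to compound for 48 hours at 37 C, 5% CO2; growth read as luminescence.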
Shiga inhibitor – inhibitors of Shiga toxin in Vero cells; Vero cells, Shiga toxin protein synthesis inhibition reporter; inhibition, % at 38.7 µM; actives 9.2% (n = 290,000); in the data active means inhibition mostly above about 28%, no sharp cut-off; inactive means mostly below about 43%; further: 0% is about no effect
Pf growth 96h – inhibits malaria parasite growth, 96 h; Potency, µM (highest dose often 28.7 µM), inactives show at the highest dose activity change, negative = inhibition, usual class: inhibitors; P. falciparum luciferase reporter growth, 96 h; actives 6.9% (n = 320,000); further: potency means the concentration at half of the fitted maximal effect; on the % scale 0 is the no-effect control and ±100 the full control effect
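96 h incubation, 37 C, 5% CO2, of luciferase-reporter P. falciparum-infected RBCs (2% hematocrit, 0.05% parasitemia final) with test compounds; endpoint luminescence.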
Starred values were filed as active, the others as inactive; ? = inconclusive; · = no result given. The list is not random: actives were taken first. Their share in the collection is about 21%. Unless noted, the call rests on the fitted dose curve; in most records, active means well fitted inhibition curve with a large enough effect; inconclusive means small, poorly fitted or top-dose-only effect, or another doubt; inactive means no such curve, though single readings can be large or run the other way.

SMILES | Cycloheximide cs | Pf growth 48h | Shiga inhibitor | Pf growth 96h
CCn1c(SCC(=O)N/N=C/c2ccccc2OCC(=O)O)nnc1-c1ccc(C)cc1 | -1 | 22% | -13 | 32%
O=C1/C(=C/c2ccccc2)CCC1C1CCCC1 (stereo unspecified) | 40* | 42% | 76* | 36%
CC(=O)c1ccc(OCCCC(=O)Nc2cccc(S(=O)(=O)N3CCCCC3)c2)cc1 | · | 13µM* | · | ?
O=C(NCCc1ccccc1)c1ccc2nc(N3CCOCC3)sc2c1 | 12* | 3% | 14 | ?
CCCC(=O)Nc1ccc2c(c1)nc1n2CCN(C2CCCCC2)C1 | 2 | ? | 4 | ?
COc1ccc(O)c(/C=N/n2c(-c3ccco3)csc2=Nc2cccnc2)c1 | -2 | -12% | -21 | -19%
Cc1cccc(-c2noc(Cc3ccc(Cl)cc3)n2)c1 | 40* | 63% | 96 | ?
O=C(Nc1nc2c(F)cc(F)cc2s1)c1ccc2c(c1)OCCO2 | · | 225% | · | 40%
O=C(COc1ccccc1)Nc1cccc(S(=O)(=O)N2CCCC2)c1 | · | 39% | · | ?
COc1ccc(NS(=O)(=O)c2ccc(I)cc2)cc1N1CCN(C)CC1 | -2 | · | -5 | ·
CC(C)[C@H]1CN=C2N(C[C@H](C)NC(=O)CCC3CCCCC3)[C@H](Cc3ccc(O)cc3)CN21 | -5 | 12µM* | 13 | 4.1µM*
COC(=O)C1=C[C@@H](C(=O)OC)[C@@H]2C3=C(C(=O)[C@@]2(C)NC(=O)c2ccccc2)[C@H](C)[C@@H]2C(=O)N(Cc4ccccc4)C(=O)[C@@H]2[C@@H]3C1 | 0 | · | 2 | ·
CN(C(=O)c1ccccc1)c1nc2ccccc2s1 | 46* | -31% | 74* | -7%
Cc1cccc(NS(=O)(=O)c2cccc(C(=O)N3CCN(S(=O)(=O)c4ccccc4)CC3)c2)c1 | · | ? | · | 12µM*
Cc1cccc(NS(=O)(=O)c2cc(C(=O)OC(C)C(=O)NCc3ccc4c(c3)OCO4)ccc2C)c1 (stereo unspecified) | 0 | ? | 11 | ?
COc1ccc(N(CC(=O)NCc2ccccc2C)S(=O)(=O)c2ccccc2[N+](=O)[O-])c(OC)c1 | -2 | ? | -17 | 10µM*
COc1cccc(NC(=O)CSc2nc(=O)n(Cc3ccncc3)c3c2CCCC3)c1 | · | -14% | · | -26%
Cc1cc(NC(=O)c2cc(-c3ccccc3Cl)nc3ccccc23)no1 | -4 | 13µM* | -8 | ?
Cc1cc2ncn(/N=C/c3cc(Br)ccc3O)c2cc1C | -3 | 1µM* | 23 | ?
NC(=O)C(=O)N/N=C1\CCc2ccccc21 | 37* | 131% | 62* | 0%
CCn1cc(C(=O)Nc2sc(C)c(C)c2C(=O)OC)cn1 | 9 | 14% | 25* | 28%
Cc1ccc(-n2ncc3c(=O)n(CC(=O)N4CCCCCC4)cnc32)cc1 | -3 | -4% | 9 | ·
CC(C)C(=O)NN(C(=O)C(C)C)c1nc2ccccc2s1 | -1 | -2% | 16 | 24%
Cc1nn2c(=O)cc(CSc3nc4ccccc4[nH]3)nc2s1 | 22* | · | 39 | -6%
O=C(NCC1CCCO1)c1ccccc1-c1nc(-c2ccc(Cl)cc2)no1 (stereo unspecified) | 12* | 31% | 27 | 8%
SMILES | Cycloheximide cs | Pf growth 48h | Shiga inhibitor | Pf growth 96h
Cc1nn(C(C)C(=O)NC2CC2)c(=O)c2nn(-c3ccccc3)c(C)c12 (stereo unspecified) | -6 | 7% | -6 | ?
O=c1c2ccccc2nc(SCc2ccc([N+](=O)[O-])cc2)n1-c1ccccc1 | -2 | ? | -18 | ?
CCN(Cc1nc(-c2ccc(OC)c(OC)c2)no1)C(=O)c1ccoc1C | -5 | -2% | -12 | -1%
Cc1c(N=Cc2c(O)n(Cc3ccco3)c(=O)[nH]c2=O)c(=O)n(-c2ccccc2)n1C | -4 | 9% | -1 | ?
CC(c1nccs1)N(C)C(=O)CCc1nnc(CCc2ccccc2)o1 (stereo unspecified) | 4 | 5% | 40 | 28%
Cc1cccc(N(CC(=O)NC2CCCCC2)C(=O)CCCC(=O)Nc2ccccn2)c1 | 1 | 12µM* | 11 | -22%
CCSc1nnc(NC(=O)c2cc(C)oc2C)s1 | 38* | 133% | 59* | 31%
Cc1ccc(C(c2nnnn2C(C)(C)C)N(Cc2ccco2)Cc2cccs2)cc1 (stereo unspecified) | 17 | 13µM* | 34 | ·
CC(C)(C)c1ccc(C(=O)N/C(=C\c2cccs2)C(=O)NCc2ccco2)cc1 | 33* | ? | 55 | 8.3µM*
COc1ccc(C(N)=O)c(OCC(=O)Nc2cc(C)on2)c1 | · | 19% | · | 39%
COCC(=O)OCC(=O)Nc1cc(C)c(C)cc1[N+](=O)[O-] | 16* | 32% | 24 | -16%
Cc1cc(C)cc(NC(=O)C2C3C=CC4(O3)C2C(=O)N(CCN2CCCCC2)C4C(=O)NC2CCCCC2)c1 (stereo unspecified) | -3 | ? | -2 | 10µM*
CC1CCN(C(=O)C2CCN(c3nnc(-n4cccc4)s3)CC2)CC1 | 25 | -25% | 14 | 0%
CC(C)CN(CC(C)C)C(=O)Nc1cccc([N+](=O)[O-])c1 | -2 | ? | 23 | ?
Cc1ccc(C(=O)NCC(=O)OCC(=O)Nc2ccc3[nH]c(=O)[nH]c3c2)cc1 | · | -6% | · | 35%
Cc1csc(N/N=C/c2c(F)cccc2Cl)n1 | 38* | 109% | 86* | 96%
CC1=NN(c2nc(-c3ccc(C)cc3)cs2)C(=O)C1N=Nc1cccc(C)c1 (stereo unspecified) | 20* | 46% | 29 | ?
COc1ccc(C(=O)Nc2ccc(Nc3ccccc3)cc2)cc1[N+](=O)[O-] | -4 | 10% | -5 | -7%
Cc1ccc(C)c(NS(=O)(=O)c2ccc3c(c2)NC(=O)CCS3)c1 | 9 | -17% | 0 | 9.3µM*
COc1ccc2nc(NC(=O)CN3C(=O)NC4(CCCCC4)C3=O)sc2c1 | 17* | -2% | 34 | 2%
Cc1onc(-c2c(Cl)cccc2Cl)c1C(=O)NCc1cccs1 | 5 | 42% | 10 | ?
O=C(CN1CCN(Cc2ccccc2Cl)CC1)N/N=C/c1ccccn1 | 7 | -18% | -5 | ?
O=C(Cc1cccs1)Nc1cc(SCCO)cc([N+](=O)[O-])c1 | -3 | 9% | -1 | -36%
CC(C)OCCCNC(=O)NC12CC3CC(CC(C3)C1)C2 | 13* | -1% | 15 | 4%
COc1nc(C)c2cc(C)oc2n1 | -4 | 3% | -5 | -15%
COCc1cc(=O)n2[nH]c(-c3ccc(C)cc3)cc2n1 | 37* | · | 72* | 30%
C/C(=N\NC(=O)C(N)=O)c1ccc(OC(F)F)cc1 | 14 | 103% | 11 | 24%
O=C1C[C@H](c2ccc(-c3ccccc3)cc2)N1S(=O)(=O)c1ccccc1[N+](=O)[O-] | -3 | · | 6 | ·
Nn1c(SCc2c(F)cccc2F)nnc1-c1ccccn1 | 32* | 90% | 90* | 172%
COc1ccc(Oc2coc3cc(OC(=O)N4CCOCC4)ccc3c2=O)cc1 | 5 | -27% | -5 | 0%
